# Measured values: article PMC7862700, “An all-to-all approach to the identification of sequence-specific readers for epigenetic DNA modifications on cytosine”
# Columns and labels:
# Experiment in all cases: DAPPL (digital affinity profiling via proximity ligation, sequencing); 10 mM Tris-HCl pH 7.5, 50 mM NaCl, 1 mM DTT, 4% glycerol, room temperature, 30 min; GST-TFs on glutathione beads, 16-mer random dsDNA library, 0.1% formaldehyde crosslink after washing; high values mean tight binding
# FLI1 = biological target: T1, FLI1 (Homo sapiens, UniProt Q01543 1-452); settings: protein: recombinant; tags: N-terminal GST; dsDNA, one strand shown
# T1 sequence: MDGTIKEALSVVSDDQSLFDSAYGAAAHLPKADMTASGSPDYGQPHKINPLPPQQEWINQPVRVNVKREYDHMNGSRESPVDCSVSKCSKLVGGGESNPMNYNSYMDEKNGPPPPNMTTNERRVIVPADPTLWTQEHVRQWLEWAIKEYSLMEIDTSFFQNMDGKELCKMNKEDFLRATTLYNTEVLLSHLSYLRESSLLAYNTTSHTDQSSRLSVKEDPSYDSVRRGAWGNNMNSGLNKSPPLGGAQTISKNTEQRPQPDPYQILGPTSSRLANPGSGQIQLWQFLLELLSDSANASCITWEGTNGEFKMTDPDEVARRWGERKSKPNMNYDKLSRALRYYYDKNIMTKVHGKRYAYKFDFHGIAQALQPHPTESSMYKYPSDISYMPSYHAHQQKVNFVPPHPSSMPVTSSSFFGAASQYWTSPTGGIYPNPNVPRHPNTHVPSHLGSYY
# Method in brief: (§1)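 Human transcription factors carrying a GST fusion were produced in yeast, bound to glutathione beads, tagged with DNA barcodes and pooled together with a tag-only sample. Each pool was held with 200 nmole of a random double-stranded 16-mer DNA library in Tris/NaCl/DTT/glycerol buffer for 30 min at room temperature, then washed, crosslinked in 0.1% formaldehyde, proximity-ligated with BsaI/T4 ligase (1 h, 37 °C), PCR-amplified and sequenced on an Illumina NextSeq500. Binding signal is the read frequency of each hexamer for a given factor divided by its frequency in the tag-only sample.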
# ELK1 = biological target: T2, ELK1 (Homo sapiens, UniProt P19419 1-428); settings: protein: recombinant; tags: N-terminal GST; dsDNA, one strand shown
# T2 sequence: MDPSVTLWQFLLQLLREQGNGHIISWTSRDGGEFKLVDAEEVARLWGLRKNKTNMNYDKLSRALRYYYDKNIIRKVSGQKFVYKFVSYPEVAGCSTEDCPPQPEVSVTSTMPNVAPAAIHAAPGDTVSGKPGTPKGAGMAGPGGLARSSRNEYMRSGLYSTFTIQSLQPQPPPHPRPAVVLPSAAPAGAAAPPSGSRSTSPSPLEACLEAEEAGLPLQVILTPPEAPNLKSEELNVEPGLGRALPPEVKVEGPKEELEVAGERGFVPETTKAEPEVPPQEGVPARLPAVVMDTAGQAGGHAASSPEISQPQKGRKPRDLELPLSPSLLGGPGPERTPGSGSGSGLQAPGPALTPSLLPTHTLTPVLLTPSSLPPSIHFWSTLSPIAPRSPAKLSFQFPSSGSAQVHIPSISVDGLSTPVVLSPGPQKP
# Method in brief: as §1
# GABPA = biological target: T3, GABPA (Homo sapiens, UniProt Q06546 1-454); settings: protein: recombinant; tags: N-terminal GST; dsDNA, one strand shown
# T3 sequence: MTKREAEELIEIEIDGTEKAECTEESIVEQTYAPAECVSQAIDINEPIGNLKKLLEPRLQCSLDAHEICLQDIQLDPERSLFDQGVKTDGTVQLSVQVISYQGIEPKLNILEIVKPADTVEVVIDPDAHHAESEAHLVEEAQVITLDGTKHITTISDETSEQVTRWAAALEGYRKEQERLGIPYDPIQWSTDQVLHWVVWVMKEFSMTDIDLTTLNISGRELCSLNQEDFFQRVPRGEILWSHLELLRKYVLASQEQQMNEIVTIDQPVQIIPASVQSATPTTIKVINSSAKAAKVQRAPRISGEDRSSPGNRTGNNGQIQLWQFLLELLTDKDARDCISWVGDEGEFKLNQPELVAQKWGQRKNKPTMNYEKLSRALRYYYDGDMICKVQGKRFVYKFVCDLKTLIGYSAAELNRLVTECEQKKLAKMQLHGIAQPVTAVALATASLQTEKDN
# Method in brief: as §1
# ERG = biological target: T4, ERG (Homo sapiens, UniProt P11308 1-479); settings: protein: recombinant; tags: N-terminal GST; dsDNA, one strand shown
# T4 sequence: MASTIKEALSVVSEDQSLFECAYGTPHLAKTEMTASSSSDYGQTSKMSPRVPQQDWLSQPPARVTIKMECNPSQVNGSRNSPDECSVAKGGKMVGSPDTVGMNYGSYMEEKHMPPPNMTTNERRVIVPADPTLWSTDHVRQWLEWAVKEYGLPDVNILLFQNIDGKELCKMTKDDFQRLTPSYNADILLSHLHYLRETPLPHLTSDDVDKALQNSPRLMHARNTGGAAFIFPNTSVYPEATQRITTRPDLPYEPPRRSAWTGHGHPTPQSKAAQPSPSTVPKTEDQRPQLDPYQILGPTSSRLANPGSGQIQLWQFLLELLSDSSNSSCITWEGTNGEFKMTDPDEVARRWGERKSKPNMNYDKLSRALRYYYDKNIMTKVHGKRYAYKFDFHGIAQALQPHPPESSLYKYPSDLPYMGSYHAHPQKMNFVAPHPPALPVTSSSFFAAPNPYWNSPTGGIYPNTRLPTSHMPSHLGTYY
# Method in brief: as §1
# ELF1 = ELF1 (Homo sapiens, UniProt P32519 1-619); settings: protein: recombinant; tags: N-terminal GST; dsDNA, one strand shown
# ELF1, sequence (P32519 whole entry): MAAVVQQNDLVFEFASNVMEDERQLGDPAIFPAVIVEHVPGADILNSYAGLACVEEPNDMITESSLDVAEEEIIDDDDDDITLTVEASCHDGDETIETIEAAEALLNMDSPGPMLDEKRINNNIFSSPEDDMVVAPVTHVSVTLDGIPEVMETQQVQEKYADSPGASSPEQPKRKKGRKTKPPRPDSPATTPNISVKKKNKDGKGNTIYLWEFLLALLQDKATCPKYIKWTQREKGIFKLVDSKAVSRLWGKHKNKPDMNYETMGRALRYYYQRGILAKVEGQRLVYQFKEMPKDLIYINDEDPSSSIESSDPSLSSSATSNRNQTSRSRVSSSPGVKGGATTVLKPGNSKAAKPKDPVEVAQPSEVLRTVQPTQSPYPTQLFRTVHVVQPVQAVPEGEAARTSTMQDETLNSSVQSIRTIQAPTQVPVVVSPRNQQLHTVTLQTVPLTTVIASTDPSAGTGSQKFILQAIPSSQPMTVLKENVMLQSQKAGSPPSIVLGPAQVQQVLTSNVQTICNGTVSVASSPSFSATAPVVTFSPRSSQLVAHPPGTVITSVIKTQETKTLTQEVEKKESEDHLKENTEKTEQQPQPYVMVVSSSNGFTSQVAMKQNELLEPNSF
# Method in brief: as §1
# EHF = biological target: T5, EHF (Homo sapiens, UniProt Q9NZC4 1-300); settings: protein: recombinant; tags: N-terminal GST; dsDNA, one strand shown
# T5 sequence: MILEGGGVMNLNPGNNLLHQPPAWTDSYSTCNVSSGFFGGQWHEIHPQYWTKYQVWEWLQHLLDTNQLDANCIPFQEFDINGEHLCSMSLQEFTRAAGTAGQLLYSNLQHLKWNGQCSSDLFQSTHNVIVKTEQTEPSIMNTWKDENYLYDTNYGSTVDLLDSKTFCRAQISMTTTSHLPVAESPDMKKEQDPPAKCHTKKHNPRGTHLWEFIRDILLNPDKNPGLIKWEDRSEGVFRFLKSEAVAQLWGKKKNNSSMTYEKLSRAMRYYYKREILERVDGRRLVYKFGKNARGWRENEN
# Method in brief: as §1
# SPI1 = SPI1 (Homo sapiens, UniProt P17947 1-270); settings: protein: recombinant; tags: N-terminal GST; dsDNA, one strand shown
# Method in brief: as §1
# SPIB = SPIB (Homo sapiens, UniProt Q01892 1-262); settings: protein: recombinant; tags: N-terminal GST; dsDNA, one strand shown
# SPIB, sequence (Q01892 whole entry): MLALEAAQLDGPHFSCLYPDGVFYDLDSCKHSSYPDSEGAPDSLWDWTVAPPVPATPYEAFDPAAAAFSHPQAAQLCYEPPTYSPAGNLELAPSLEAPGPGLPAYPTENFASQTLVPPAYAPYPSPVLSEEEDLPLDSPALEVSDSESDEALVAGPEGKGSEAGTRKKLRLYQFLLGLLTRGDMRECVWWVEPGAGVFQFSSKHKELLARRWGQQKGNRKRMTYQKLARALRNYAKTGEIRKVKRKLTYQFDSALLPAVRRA
# Method in brief: as §1
# ELK3 = biological target: T6, ELK3 (Homo sapiens, UniProt P41970 1-407); settings: protein: recombinant; tags: N-terminal GST; dsDNA, one strand shown
# T6 sequence: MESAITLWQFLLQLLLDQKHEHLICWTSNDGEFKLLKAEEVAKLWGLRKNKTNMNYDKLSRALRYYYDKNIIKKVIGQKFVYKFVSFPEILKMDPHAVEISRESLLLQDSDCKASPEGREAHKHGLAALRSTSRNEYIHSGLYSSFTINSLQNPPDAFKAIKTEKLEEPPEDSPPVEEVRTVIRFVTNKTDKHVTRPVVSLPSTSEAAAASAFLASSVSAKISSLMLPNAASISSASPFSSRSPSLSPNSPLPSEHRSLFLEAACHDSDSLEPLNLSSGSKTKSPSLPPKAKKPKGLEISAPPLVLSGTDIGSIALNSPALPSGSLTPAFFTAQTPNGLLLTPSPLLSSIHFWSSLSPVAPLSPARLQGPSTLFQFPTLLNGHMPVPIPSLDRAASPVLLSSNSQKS
# Method in brief: as §1
# FEV = biological target: T7, FEV (Homo sapiens, UniProt Q99581 1-238); settings: protein: recombinant; tags: N-terminal GST; dsDNA, one strand shown
# T7 sequence: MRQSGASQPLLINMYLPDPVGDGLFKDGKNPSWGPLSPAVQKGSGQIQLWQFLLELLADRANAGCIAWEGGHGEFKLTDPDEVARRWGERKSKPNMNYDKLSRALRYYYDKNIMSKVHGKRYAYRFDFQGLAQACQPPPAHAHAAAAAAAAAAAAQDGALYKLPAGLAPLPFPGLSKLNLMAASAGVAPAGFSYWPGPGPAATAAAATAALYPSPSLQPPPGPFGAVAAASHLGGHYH
# Method in brief: as §1
# ETV5 = ETV5 (Homo sapiens, UniProt P41161 1-510); settings: protein: recombinant; tags: N-terminal GST; dsDNA, one strand shown
# ETV5, sequence (P41161 whole entry): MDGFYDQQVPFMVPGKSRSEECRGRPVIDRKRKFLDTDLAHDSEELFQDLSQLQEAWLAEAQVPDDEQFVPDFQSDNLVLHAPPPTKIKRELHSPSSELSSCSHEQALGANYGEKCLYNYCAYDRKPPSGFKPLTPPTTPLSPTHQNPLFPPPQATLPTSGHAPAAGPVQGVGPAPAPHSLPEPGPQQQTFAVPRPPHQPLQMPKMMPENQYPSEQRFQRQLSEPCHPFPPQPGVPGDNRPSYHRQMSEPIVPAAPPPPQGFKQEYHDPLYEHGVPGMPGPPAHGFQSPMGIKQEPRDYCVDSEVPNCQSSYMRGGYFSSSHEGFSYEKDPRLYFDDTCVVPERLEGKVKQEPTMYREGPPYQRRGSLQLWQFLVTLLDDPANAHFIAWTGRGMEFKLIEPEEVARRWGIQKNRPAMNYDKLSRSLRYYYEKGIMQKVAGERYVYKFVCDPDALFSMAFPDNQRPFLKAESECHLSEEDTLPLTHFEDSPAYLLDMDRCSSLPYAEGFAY
# Method in brief: as §1
# HSF1 = HSF1 (Homo sapiens, UniProt Q00613 1-529); settings: protein: recombinant; tags: N-terminal GST; chain copies: 3; dsDNA, one strand shown
# HSF1, sequence (Q00613 whole entry): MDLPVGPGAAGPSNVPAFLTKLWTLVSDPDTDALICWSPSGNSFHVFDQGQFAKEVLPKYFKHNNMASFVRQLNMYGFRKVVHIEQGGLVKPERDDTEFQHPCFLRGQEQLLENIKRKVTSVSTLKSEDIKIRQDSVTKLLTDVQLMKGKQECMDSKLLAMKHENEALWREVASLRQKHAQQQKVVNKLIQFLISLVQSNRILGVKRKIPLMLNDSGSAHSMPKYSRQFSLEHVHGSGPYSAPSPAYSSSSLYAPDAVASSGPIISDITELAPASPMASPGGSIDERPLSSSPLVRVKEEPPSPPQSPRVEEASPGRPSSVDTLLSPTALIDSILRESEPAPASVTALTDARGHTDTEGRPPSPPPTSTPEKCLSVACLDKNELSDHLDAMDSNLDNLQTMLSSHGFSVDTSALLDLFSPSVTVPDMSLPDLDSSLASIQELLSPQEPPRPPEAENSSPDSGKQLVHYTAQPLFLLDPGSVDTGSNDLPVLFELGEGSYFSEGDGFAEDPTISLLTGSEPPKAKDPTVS
# Method in brief: as §1
# SPIC = biological target: T8, SPIC (Homo sapiens, UniProt Q8N5J4 1-248); settings: protein: recombinant; tags: N-terminal GST; dsDNA, one strand shown
# T8 sequence: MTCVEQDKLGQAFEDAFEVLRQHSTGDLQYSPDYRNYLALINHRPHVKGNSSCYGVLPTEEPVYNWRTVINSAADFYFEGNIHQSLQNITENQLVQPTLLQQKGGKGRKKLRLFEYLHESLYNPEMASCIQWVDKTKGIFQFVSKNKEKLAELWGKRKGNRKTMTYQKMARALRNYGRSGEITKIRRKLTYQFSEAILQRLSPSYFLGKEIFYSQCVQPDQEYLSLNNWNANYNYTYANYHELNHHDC
# Method in brief: as §1
# ELF4 = ELF4 (Homo sapiens, UniProt Q99607 1-663); settings: protein: recombinant; tags: N-terminal GST; dsDNA, one strand shown
# ELF4, sequence (Q99607 whole entry): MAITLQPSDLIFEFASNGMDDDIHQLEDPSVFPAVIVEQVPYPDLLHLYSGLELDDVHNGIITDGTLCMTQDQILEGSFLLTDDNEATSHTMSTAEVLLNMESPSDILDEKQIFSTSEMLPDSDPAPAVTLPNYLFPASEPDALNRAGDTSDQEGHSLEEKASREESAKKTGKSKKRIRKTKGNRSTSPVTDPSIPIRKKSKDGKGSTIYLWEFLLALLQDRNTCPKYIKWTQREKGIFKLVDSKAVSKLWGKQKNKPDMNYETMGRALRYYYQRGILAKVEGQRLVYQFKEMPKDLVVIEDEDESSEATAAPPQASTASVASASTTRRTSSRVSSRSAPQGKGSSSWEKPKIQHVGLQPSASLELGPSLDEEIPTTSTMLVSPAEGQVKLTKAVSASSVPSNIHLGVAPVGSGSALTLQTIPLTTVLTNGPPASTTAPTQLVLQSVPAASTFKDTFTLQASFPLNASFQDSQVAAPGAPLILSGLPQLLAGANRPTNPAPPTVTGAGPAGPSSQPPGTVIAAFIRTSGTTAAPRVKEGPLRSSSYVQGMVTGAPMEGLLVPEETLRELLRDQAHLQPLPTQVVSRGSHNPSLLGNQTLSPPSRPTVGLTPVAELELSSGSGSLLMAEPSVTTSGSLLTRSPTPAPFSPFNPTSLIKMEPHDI
# Method in brief: as §1
# ELK4 = biological target: T9, ELK4 (Homo sapiens, UniProt P28324-2 1-405); settings: protein: recombinant; tags: N-terminal GST; dsDNA, one strand shown
# T9 sequence: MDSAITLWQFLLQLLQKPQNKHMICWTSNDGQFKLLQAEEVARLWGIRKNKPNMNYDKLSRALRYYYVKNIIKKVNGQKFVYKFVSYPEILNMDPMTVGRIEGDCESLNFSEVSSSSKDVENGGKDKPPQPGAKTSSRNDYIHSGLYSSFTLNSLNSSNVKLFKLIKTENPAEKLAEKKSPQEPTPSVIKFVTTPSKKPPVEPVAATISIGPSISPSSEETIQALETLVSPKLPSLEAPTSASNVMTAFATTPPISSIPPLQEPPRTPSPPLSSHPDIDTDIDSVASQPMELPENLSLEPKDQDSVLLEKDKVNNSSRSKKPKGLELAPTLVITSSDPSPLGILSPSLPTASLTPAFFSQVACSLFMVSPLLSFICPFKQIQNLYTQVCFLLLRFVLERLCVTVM
# Method in brief: as §1
# ETV2 = biological target: T10, ETV2 (Homo sapiens, UniProt O00321 1-342); settings: protein: recombinant; tags: N-terminal GST; dsDNA, one strand shown
# T10 sequence: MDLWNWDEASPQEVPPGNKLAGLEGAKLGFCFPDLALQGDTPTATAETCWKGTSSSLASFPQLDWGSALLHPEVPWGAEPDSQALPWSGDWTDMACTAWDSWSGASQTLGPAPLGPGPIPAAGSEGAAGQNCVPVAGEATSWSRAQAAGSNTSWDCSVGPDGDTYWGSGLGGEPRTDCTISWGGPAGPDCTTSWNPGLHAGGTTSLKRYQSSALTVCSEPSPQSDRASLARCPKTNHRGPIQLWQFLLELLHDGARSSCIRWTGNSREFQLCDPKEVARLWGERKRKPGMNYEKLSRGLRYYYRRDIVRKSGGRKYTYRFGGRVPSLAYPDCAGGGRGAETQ
# Method in brief: as §1
# ELF3 = biological target: T11, ELF3 (Homo sapiens, UniProt P78545 1-371); settings: protein: recombinant; tags: N-terminal GST; dsDNA, one strand shown
# T11 sequence: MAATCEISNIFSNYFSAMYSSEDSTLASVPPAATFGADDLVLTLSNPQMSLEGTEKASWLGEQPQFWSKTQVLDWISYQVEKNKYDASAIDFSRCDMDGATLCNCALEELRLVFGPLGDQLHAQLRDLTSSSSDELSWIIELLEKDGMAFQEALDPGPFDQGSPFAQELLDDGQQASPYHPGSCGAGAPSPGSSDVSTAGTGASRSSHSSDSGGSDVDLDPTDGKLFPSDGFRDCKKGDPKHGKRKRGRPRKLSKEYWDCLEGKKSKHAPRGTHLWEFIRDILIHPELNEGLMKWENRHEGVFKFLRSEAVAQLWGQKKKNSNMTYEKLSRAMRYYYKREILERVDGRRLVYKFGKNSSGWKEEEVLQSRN
# Method in brief: as §1
# CRX = CRX (Homo sapiens, UniProt O43186 1-299); settings: protein: recombinant; tags: N-terminal GST; dsDNA, one strand shown
# CRX, sequence (O43186 whole entry): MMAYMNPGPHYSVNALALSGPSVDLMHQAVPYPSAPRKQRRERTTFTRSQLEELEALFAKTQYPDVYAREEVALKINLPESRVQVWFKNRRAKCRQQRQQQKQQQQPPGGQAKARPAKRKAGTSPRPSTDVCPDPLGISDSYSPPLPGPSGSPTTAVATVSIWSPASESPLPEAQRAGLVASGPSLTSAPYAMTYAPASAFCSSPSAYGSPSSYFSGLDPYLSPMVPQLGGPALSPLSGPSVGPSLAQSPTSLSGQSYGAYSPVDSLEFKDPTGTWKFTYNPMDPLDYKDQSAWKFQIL
# Method in brief: as §1
# ETV1 = ETV1 (Homo sapiens, UniProt P50549 1-477); settings: protein: recombinant; tags: N-terminal GST; dsDNA, one strand shown
# ETV1, sequence (P50549 whole entry): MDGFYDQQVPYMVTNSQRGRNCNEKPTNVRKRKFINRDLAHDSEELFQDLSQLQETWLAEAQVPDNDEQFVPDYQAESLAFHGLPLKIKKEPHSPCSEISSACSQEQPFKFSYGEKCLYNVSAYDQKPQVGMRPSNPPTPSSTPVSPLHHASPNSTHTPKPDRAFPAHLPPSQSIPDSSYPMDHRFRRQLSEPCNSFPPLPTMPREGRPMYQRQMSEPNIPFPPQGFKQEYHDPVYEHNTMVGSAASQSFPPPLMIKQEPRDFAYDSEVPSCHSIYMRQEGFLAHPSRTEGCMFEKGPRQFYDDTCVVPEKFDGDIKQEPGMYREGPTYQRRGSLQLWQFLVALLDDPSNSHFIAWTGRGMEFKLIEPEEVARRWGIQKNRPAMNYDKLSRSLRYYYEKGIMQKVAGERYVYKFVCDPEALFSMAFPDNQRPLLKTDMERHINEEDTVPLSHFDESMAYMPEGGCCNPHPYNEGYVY
# Method in brief: as §1
sequence,measurement,setting,value
TTACCC,binding signal,FLI1,"1.3 fold enrichment (6-mer frequency, TF over GST control)"
same,binding signal,ELK1,"1.44 fold enrichment (6-mer frequency, TF over GST control)"
same,binding signal,GABPA,"1.3 fold enrichment (6-mer frequency, TF over GST control)"
same,binding signal,ERG,"1.34 fold enrichment (6-mer frequency, TF over GST control)"
same,binding signal,ELF1,"1.38 fold enrichment (6-mer frequency, TF over GST control)"
same,binding signal,EHF,"1.43 fold enrichment (6-mer frequency, TF over GST control)"
same,binding signal,SPI1,"1.35 fold enrichment (6-mer frequency, TF over GST control)"
same,binding signal,SPIB,"1.45 fold enrichment (6-mer frequency, TF over GST control)"
same,binding signal,ELK3,"1.39 fold enrichment (6-mer frequency, TF over GST control)"
same,binding signal,FEV,"1.36 fold enrichment (6-mer frequency, TF over GST control)"
same,binding signal,ETV5,"1.36 fold enrichment (6-mer frequency, TF over GST control)"
same,binding signal,HSF1,"1.43 fold enrichment (6-mer frequency, TF over GST control)"
same,binding signal,SPIC,"1.4 fold enrichment (6-mer frequency, TF over GST control)"
same,binding signal,ELF4,"1.48 fold enrichment (6-mer frequency, TF over GST control)"
same,binding signal,ELK4,"1.38 fold enrichment (6-mer frequency, TF over GST control)"
same,binding signal,ETV2,"1.56 fold enrichment (6-mer frequency, TF over GST control)"
same,binding signal,ELF3,"1.14 fold enrichment (6-mer frequency, TF over GST control)"
same,binding signal,CRX,"1.95 fold enrichment (6-mer frequency, TF over GST control)"
same,binding signal,ETV1,"1.35 fold enrichment (6-mer frequency, TF over GST control)"
